Measurements taken from PubChem BioAssay (NCATS).
“And” between values parts separate entries of the source, which are not always exact repeats. Equal entries are not always repeated. The source made the active and inactive calls. How the calls were made is not given here.

Columns and labels:
[1] = Immunotoxin (HA22) sensitization/mitigation study. Vehicle arm (PBS) (AID 1159510); details: cancer cells viability with PBS vehicle (HA22 study); series mostly up to 46.1 µM
[2] = Immunotoxin (SS1P) sensitization/mitigation study. Vehicle arm (DMEM) (AID 1159513); details: cell viability with vehicle (DMEM); series mostly up to 46.1 µM
Potency means the concentration at half of the fitted maximal effect.

SMILES	Potency [1]	Potency [2]
O=C(OCC#CCSc1nnc(-c2ccc3ccccc3c2)o1)c1cc2ccccc2s1	inactive	inactive
CN1C(=O)C(Cc2c[nH]c3ccccc23)NC1=S (configuration not stated)	inactive	inactive
CN(C)CCN(C)C(=O)c1ccc(NC(=O)Nc2ccc(-c3nc(N4CCOCC4)c4ccn(CC(F)(F)F)c4n3)cc2)cc1	1.48 µM (active)	0.0264 µM (active)
Cc1cccc(C#Cc2ccccc2)n1	inactive	inactive
Nc1ccccc1NC(=O)c1ccc(CNc2nccc(-c3cccnc3)n2)cc1	0.132 µM (active)	0.187 µM (active)
CO[C@H]1C=CC=C(C)C(=O)NC2=CC(=O)C(NCCN(C)C)=C(C[C@@H](C)C[C@H](OC)[C@@H](O)[C@@H](C)C=C(C)[C@@H]1OC(N)=O)C2=O	0.0059 µM (active)	3.32 µM (active)
O=C(O)CCc1ccc(NCc2cccc(Oc3ccccc3)c2)cc1	inactive	inactive
O=c1[nH]nc(Sc2ncc([N+](=O)[O-])s2)n1-c1ccc2c(c1)OCCO2	0.264 µM (active)	20.9 µM (active)
Cn1c(=O)n(-c2ccc(C(C)(C)C#N)cc2)c2c3cc(-c4cnc5ccccc5c4)ccc3ncc21	3.72 µM (active)	0.0332 µM (active)
CC=C1NC(=O)[C@H]2CSSCCC=C[C@H](CC(=O)N[C@H](C(C)C)C(=O)N2)OC(=O)[C@H](C(C)C)NC1=O	0.0017 µM (active)	0.0019 µM (active)
COc1ccc2c(c1)CC[C@@H](CN(C)CC(=O)O)[C@H]2c1ccccc1	inactive	inactive
COc1ccc(-c2ccc3c(N4CCOC[C@H]4C)nc(N4CCOC[C@H]4C)nc3n2)cc1CO	0.469 µM (active)	0.0105 µM (active)
O=C(NC1CCNCC1)c1[nH]ncc1NC(=O)c1c(Cl)cccc1Cl	37.2 nM (active) and 105 nM (active)	29.6 nM (active) and 83.3 nM (active)
CC(C)[C@H](C(=O)Nc1ccc(C(=O)NO)cc1)c1ccccc1	0.0418 µM (active)	0.132 µM (active)
O=C(NOC[C@H](O)CO)c1ccc(F)c(F)c1Nc1ccc(I)cc1F	inactive	inactive
COC(=O)Nc1ccc(-c2nc(N3CCOCC3)c3cnn(C4CCN(C(=O)OC)CC4)c3n2)cc1	16.6 µM (active)	0.187 µM (active)

SMILES	Potency [1]	Potency [2]
CC(=O)Nc1sc2c(c1-c1nc3ccccc3s1)CNC2	16.6 µM (active)	23.5 µM (active)
Cn1cc(-c2[nH]c3cc(NC(=O)[C@H](N)C4CCCCC4)cc4c3c2C=NNC4=O)cn1	0.59 µM (active)	1.87 µM (active)
CCOC(=O)[C@@H](N)CCC(=O)N[C@@H](CSCc1ccccc1)C(=O)N[C@@H](C(=O)OCC)c1ccccc1	23.5 µM (active)	inactive
Cc1ccc(C(=O)N(CCCN)[C@@H](c2nc3cc(Cl)ccc3c(=O)n2Cc2ccccc2)C(C)C)cc1	0.0037 µM (active)	0.0053 µM (active)
S=C(NCc1ccc2c(c1)OCO2)N1CCN(c2ncnc3c2oc2ccccc23)CC1	18.7 µM (active)	0.372 µM (active)
CC(=O)OCCN1C(=O)c2c(C)nc3ccc(S(=O)(=O)N4CCOCC4)cc3c2C1=O	inactive	inactive
Cc1ccc(C(=O)Nc2ccc(CN3CCN(C)CC3)c(C(F)(F)F)c2)cc1C#Cc1cnc2cccnn12	1.32 µM (active)	6.62 µM (active)
O=C(Nc1ccc(F)c(C(F)(F)F)c1)Nc1nnc(-c2ccncc2)s1	2.09 µM (active)	5.9 µM (active)
O=C(Nc1ccc(OC(F)(F)F)cc1)c1sccc1NCc1ccnc2ccccc12	18.7 µM (active)	18.7 µM (active)
CN1CCN(c2ccc3nc(-c4c(N)c5c(F)cccc5[nH]c4=O)[nH]c3c2)CC1	1.66 µM (active)	18.7 µM (active)
CC(C)Oc1cc(Nc2nc(N[C@@H](C)c3ccc(F)cn3)ncc2Cl)[nH]n1	20.9 µM (active)	20.9 µM (active)
Cc1cc([C@@H](C)Nc2ccccc2C(=O)O)c2nc(N3CCOCC3)cc(=O)n2c1	14.8 µM (active)	20.9 µM (active)
CC(C)c1ccc2c(c1)c(SC(C)(C)C)c(CC(C)(C)C(=O)O)n2Cc1ccc(Cl)cc1	13.2 µM (active)	11.8 µM (active)
C1Cc2[nH]nc(-c3nn[nH]n3)c2C1	inactive	inactive
CCCS(=O)(=O)Nc1ccc(F)c(C(=O)c2c[nH]c3ncc(Cl)cc23)c1F	20.9 µM (active)	16.6 µM (active)
